PubChem BioAssay AID2156 (Johns Hopkins Ion Channel Center, 2009)
Out of some 310,000 compounds screened, about 3,400 (1.1%) were called active. This is one part of a sample in which actives are shown more often than they occur. Unmarked numbers belong to inactive results.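 How the source made its calls: active means fluorescence ratio B-score at most minus 3 library SDs, with starting brightness B-score within 2 library SDs (cut at about -5.5 in these data); inactive means the rest, inconclusive results apart.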

Biological target: Potassium voltage-gated channel subfamily KQT member 2 (Rattus norvegicus) (UniProt O88943)
Sequence (O88943 whole entry, looked up): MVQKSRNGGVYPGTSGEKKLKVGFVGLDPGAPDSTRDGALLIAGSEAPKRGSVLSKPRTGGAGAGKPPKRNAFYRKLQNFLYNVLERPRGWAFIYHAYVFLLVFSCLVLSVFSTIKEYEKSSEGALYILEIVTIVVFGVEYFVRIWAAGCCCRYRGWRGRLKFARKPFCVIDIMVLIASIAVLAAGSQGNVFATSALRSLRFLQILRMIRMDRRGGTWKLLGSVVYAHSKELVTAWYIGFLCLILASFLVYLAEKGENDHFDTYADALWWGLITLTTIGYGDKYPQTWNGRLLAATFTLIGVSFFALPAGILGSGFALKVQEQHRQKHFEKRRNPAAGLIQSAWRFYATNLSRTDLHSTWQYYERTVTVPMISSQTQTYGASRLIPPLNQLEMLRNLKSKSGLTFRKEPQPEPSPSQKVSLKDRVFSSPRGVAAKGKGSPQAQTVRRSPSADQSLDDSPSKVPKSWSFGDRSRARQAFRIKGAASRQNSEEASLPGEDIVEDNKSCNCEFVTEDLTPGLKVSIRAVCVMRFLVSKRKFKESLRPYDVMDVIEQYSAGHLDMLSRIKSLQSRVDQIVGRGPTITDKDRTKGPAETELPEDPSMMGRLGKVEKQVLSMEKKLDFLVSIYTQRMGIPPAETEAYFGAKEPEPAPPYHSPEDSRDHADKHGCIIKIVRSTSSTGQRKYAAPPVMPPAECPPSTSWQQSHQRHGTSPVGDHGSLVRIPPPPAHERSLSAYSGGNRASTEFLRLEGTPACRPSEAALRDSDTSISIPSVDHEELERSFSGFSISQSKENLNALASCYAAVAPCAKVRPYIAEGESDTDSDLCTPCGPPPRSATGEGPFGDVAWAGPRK
Assay: rat KCNQ2 potassium channel inhibitors, primary screen, cell-based, CHO-K1, FluxOR thallium flux, B-score (AID 2156)
Settings: 20 min, at 10 µM; active compounds read low

SMILES	B-score
CN(C(=O)CN1C(=O)NC(C)(CCc2ccccc2)C1=O)c1ccccc1 (configuration not stated)	inactive
CC12CCC(C(=O)N3CCN(c4ncccn4)CC3)(c3nc4ccccc4nc31)C2(C)C (configuration not stated)	-6.6 (active)
C=CCOc1ccc(/C=C/C(=O)OC(C)C(=O)Nc2ccc(NC(C)=O)cc2)cc1 (configuration not stated)	inactive
COc1ccccc1CCC(=O)NNC(=O)c1ccncc1	-1.15
CCCN(CC(=O)Nc1ccccc1OC)C(=O)CCC(=O)c1ccc(F)cc1	-1.98
C=CCOc1ccc(/C=C/C(=O)OCC(=O)NCC2CCCO2)cc1 (configuration not stated)	inactive
COC(=O)c1ccc(N2CCOCC2)c(NC(=O)c2ccc(Br)o2)c1	inactive
CCc1ccc(OCC(=O)NCC(c2ccc(Cl)cc2)N2CCCCC2)cc1 (configuration not stated)	-5.91 (active)
CCN(CC)CCn1c2c(c(SCC(=O)Nc3nc4ccccc4s3)nc1=O)CCCC2	-0.49
CCCCn1c(N)c(N(CC(C)C)C(=O)C2CSC3(C)CCC(=O)N23)c(=O)[nH]c1=O (configuration not stated)	-1.75
COc1ccc(S(=O)(=O)NCCCc2ccccc2)cc1	inactive
Cc1cc(NC(=O)CSC2=NS(=O)(=O)c3cc(Cl)ccc3N2)no1	-0.31
CC(OC(=O)CCCc1c[nH]c2ccccc12)C(=O)Nc1ccc(S(N)(=O)=O)cc1 (configuration not stated)	-1.39
CN(c1ccc(OCC(=O)O)cc1)S(=O)(=O)c1ccc2ccccc2c1	-1.18
Cc1cccc(OCC(=O)NCCCNC(=O)c2ccccn2)c1	-0.01
O=C(c1cncc(Br)c1)N1CCN(c2ccc([N+](=O)[O-])cc2)CC1	-4.15
O=C(CCN1CCc2ccccc2C(O)(c2ccccc2)C1)c1ccc2c(c1)OCCO2 (configuration not stated)	-6.97 (active)
Cc1ccccc1NC(=O)NCC1CCN(Cc2cccc(Cl)c2)CC1	inactive
Cc1c(C)n2c(SCC(=O)N3CCCC3)nnc2[nH]c1=O	-0.73

SMILES	B-score
O=C(c1cc2cc(F)ccc2[nH]1)N1CCN(c2ccc(F)cc2)CC1	inactive
O=C(NCc1ccccc1Cl)C1CCCN1S(=O)(=O)c1ccc(F)cc1 (configuration not stated)	-6.35 (active)
Cc1ccc(Cc2nnc(SCC(=O)Nc3ccccc3C)[nH]c2=O)cc1	inactive
Cc1ccc(CN2CCN(c3ccccc3Cl)CC2)o1	-0.4
COc1ccc(NC(=O)CN(C)C(=O)c2ccc(NC3CC3)c([N+](=O)[O-])c2)cc1	inactive
Cc1ccc(C(=O)C(C)OC(=O)Cc2n[nH]c(=O)c3ccccc23)cc1C (configuration not stated)	inactive
COc1ccc(NC(=O)c2cc(-c3cc(OC)c(OC)c(OC)c3)nc3ccccc23)c(OC)c1	-5.97 (active)
COc1ccc(CN(C)C(=O)CC(c2ccccc2)c2ccccc2)cc1	-2.95
Cc1nc2ccccc2c(C)c1C(=O)c1ccc(F)cc1	-1.04
COc1ccccc1C(=O)Nc1ccc(Nc2ccccc2)cc1	inactive
CCc1ccc(-c2nn(-c3ccccc3)cc2CSC(=N)N)cc1	-12.4 (active)
Clc1cccc(-c2nc3nc4ccccc4nc3n2Cc2ccco2)c1	-9.06 (active)
Cc1ccc(S(=O)(=O)CC(=O)NC(C)c2ccccc2)cc1 (configuration not stated)	-0.01
CC(=O)N1CCN(C(=O)c2cc(-c3ccc(C)o3)nc3ccccc23)CC1	inactive
CCC1(c2ccccc2)NC(=O)N(CC(=O)Nc2ccccc2C(=O)NC2CCCC2)C1=O (configuration not stated)	inactive
CC(C(=O)NCC1CCCCC1)N(C)Cc1cccc(Cl)c1 (configuration not stated)	-6.94 (active)
Cc1ccc(C(C)C)cc1OCC(=O)Nc1ccccc1N1CCCC1	-8.31 (active)
CCC(=O)N1CCN(c2ccccc2NC(=O)COc2cccc(C)c2C)CC1	-4.29
O=C(Cc1ccccc1)N1N=C(c2ccncc2)CC1(O)C(F)(F)F (configuration not stated)	inactive

SMILES	B-score
CC1C(=O)N2CCCc3cc(S(=O)(=O)NCc4ccc(F)cc4)cc1c32 (configuration not stated)	inactive
COc1ccc(-c2csc3ncnc(N4CCN(S(=O)(=O)c5cccc(F)c5)CC4)c23)cc1	-2.13
COc1cc(N)c(Cl)cc1C(=O)OCC(=O)c1ccc2c(c1)NC(=O)CO2	inactive
Cc1ccc(SCC(=O)Nc2ccc3c(c2)OCCO3)cc1	inactive
CCOC(=O)N1CCN(C(=O)COc2ccc3oc4c(c3c2)CCCC4)CC1	inactive
COc1cccc(NC(=O)CSc2nccn(-c3ccc4c(c3)OCCO4)c2=O)c1	-2.03
CC1(c2cccc([N+](=O)[O-])c2)CC(C)(C)N(C(=O)c2ccccc2)c2ccccc21 (configuration not stated)	-7.53 (active)
CCOc1ccc(S(=O)(=O)Nc2cccc(C(=O)NCC3(N4CCCCC4)CCCCC3)c2)cc1	-0.94
COCCN1C(=O)c2oc3c(C)cc(C)cc3c(=O)c2C1c1cccc(O)c1 (configuration not stated)	-6.4 (active)
Cc1ccc(-c2nc3ccccc3[nH]2)cc1N	-0.17
COc1cccc(NC(=O)CN(C)C(=O)CSCc2nc3scc(-c4cccs4)c3c(=O)[nH]2)c1	inactive
C=CCOC(=O)C1=C(C)NC(C)=C(C(=O)OCC=C)C1c1cccs1	-2.85
CSCc1cc(N2CCOCC2)nc(SCc2ccc(Cl)cc2Cl)n1	-0.52
Cc1cc(C(=O)NC2CCCc3c2cnn3-c2cccc(C)c2C)c(C)o1 (configuration not stated)	-2.79
COc1ccc(F)cc1S(=O)(=O)NCC(c1ccc2c(c1)OCO2)N1CCN(C)CC1 (configuration not stated)	-0.58
CC(OC(=O)C1CC(=O)N(Cc2ccccc2)C1)C(=O)Nc1ccccc1[N+](=O)[O-] (configuration not stated)	inactive
CCN(C(=O)CSc1nnc(-c2ccc(OC(F)F)cc2)n1N)C1CCS(=O)(=O)C1 (configuration not stated)	-0.14
Cc1ccc(CSCC(=O)N(C)CC(=O)Nc2ccc(C)cc2)cc1	inactive
c1ccc(-c2cc(N3CCCCC3)c3ccccc3n2)cc1	-0.16
